Compounds with a hit are over-represented: about 19% of the library has one in this group of screens.
HT1080 IDH1KD tx = qHTS for induction of synthetic lethality in tumor cells producing 2HG: qHTS for the HT-1080-IDH1KD cell line; HT-1080 IDH1 knockdown viability, ATP luminescence, 48 h; Potency, µM (highest dose often 46.1 µM), inactives show top-dose activity, negative = toxicity, hits mostly cytotoxic; 2% of 360,000 active; AID 686971, 2013;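 further: 0% = DMSO wells and -100% = cell-free medium wells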
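Viability of IDH1-knockdown HT-1080 fibrosarcoma cells was assessed by CellTiter-Glo after 48 h at 37 °C with titrated compound; concentration-effect curves were classified by fit quality and response size.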
DT40 TDP1 CPT = qHTS for Inhibitors of human tyrosyl-DNA phosphodiesterase 1 (TDP1): qHTS in cells in presence of CPT; chicken DT40 Tdp1-/-;hTDP1 cells + 20 nM CPT, ATP luminescence, 48 h; Potency, µM (titrated, usually from 46.2 µM), for the others: top-dose activity change, negative = growth inhibition, most hits filed as inhibitors; 12% of 420,000 active; further: nearly all actives have a fitted effect of over 55% in size
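Chicken DT40 Tdp1-/- cells complemented with human TDP1, 400 cells/well, exposed to compounds plus 20 nM camptothecin for at least 48 h at 37 C; viability read as ATP content by CellTiter-Glo luminescence.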
HT1080-NT tox = qHTS for induction of synthetic lethality in tumor cells producing 2HG: qHTS for the HT-1080-NT fibrosarcoma cell line; HT-1080-NT fibrosarcoma viability, CellTiter-Glo ATP luminescence, 48 h; Potency, µM (series often up to 46.1 µM), without a hit: top-dose activity, negative = less viability, most hits filed as cytotoxic; 1.6% of 360,000 active;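 further: NT is the 2HG producing partner of a matched IDH1 knockdown line; 0% = DMSO-treated cells and -100% = media-only wells without cells; nearly all actives have a fitted effect of over 55% in size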
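Read-out is CellTiter-Glo luminescence after 10 minutes at room temperature, following 48 hours' compound treatment of HT-1080-NT cells (750 cells/well, RPMI, 5% FBS, 37 degrees C).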
KB-3-1 tox = qHTS assay for MDR1-selective chemotherapeutics: Primary screen using the parental adenocarcinoma cell KB-3-1; Potency, µM (titrated, usually from 46.1 µM), actives largely listed as cytotoxic; AID 1347075, 2019; KB-3-1 viability, CellTiter-Glo ATP luminescence, 72 h; 1.4% of 400,000 active; further: nearly all actives have a fitted effect of over 60% in size
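Cytotoxicity measured as CellTiter-Glo luminescence after 72 h at 37 C. Compound titrations were pinned onto drug-naive KB-3-1 parental adenocarcinoma cells grown in DMEM with 10% FBS, and normalized data fitted to concentration-response curves.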
DT40 TDP1 no CPT = qHTS for Inhibitors of human tyrosyl-DNA phosphodiesterase 1 (TDP1): qHTS in cells in absence of CPT; Potency, µM (doses to about 46.2 µM), for inactives: at the top dose activity change, negative = growth inhibition, usual class: inhibitors; 15% of 420,000 active; DT40 Tdp1-/- hTDP1 cells, no CPT, ATP luminescence, 48 h; further: nearly all actives have a fitted effect of over 55% in size
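DT40 Tdp1-/-;hTDP1 cells, no CPT (DMSO vehicle only), 400 cells/well; compounds pin-transferred; ≥48 hr, 37 °C; CellTiter-Glo 30 min RT dark, luminescence read.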
KB-V1 MDR tox = qHTS assay for MDR1-selective chemotherapeutics: Primary screen using the drug-selected MDR subline cells KB-V1 | KB-V1 MDR cells viability, CellTiter-Glo, 72 h | Potency, µM (doses to about 46.1 µM), hits mostly cytotoxic | 3.4% of 400,000 active | AID 1347076, 2019; further: nearly all actives have a fitted effect of over 60% in size
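Following 72 h at 37 degrees C with compound, KB-V1 cell viability was read by CellTiter-Glo luminescence, medium being phenol-red-free DMEM plus 10% FBS; concentration-response parameters came from normalized, curve-fitted qHTS data.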
Active calls of the source: *; i = inactive; u = inconclusive; x = no result given; ! = not active in a repeat; [ ] = dose if it differs, or a comment. The call rests on the fitted dose curve; in most records, active means well fitted curve in the direction sought with a large enough effect; inconclusive means small, poorly fitted or top-dose-only effect, or another doubt; inactive means no such curve, though single readings can be large; an effect the other way counts as inactive or inconclusive. Unless noted, on the % scale 0 is the no-effect control and ±100 the full control effect; potency means the concentration at half of the fitted maximal effect.

SMILES	HT1080 IDH1KD tx	DT40 TDP1 CPT	HT1080-NT tox	KB-3-1 tox	DT40 TDP1 no CPT	KB-V1 MDR tox
CC(C)CN1CC[C@@]2(CCCN(C(=O)c3cnccn3)C2)C1	x	6.1%	x	x	-3.3%	x
CCCCN1CC(COCc2ccccc2)Oc2cccc(Oc3cc(C)c(C)c(C)c3)c2S1(=O)=O (configuration not stated)	-6.8%	7.31µM*	-7.7%	i	5.17µM*	i
O=C(CN1C(=O)/C(=C/c2ccccc2F)SC1=S)NC1C=CS(=O)(=O)C1 (configuration not stated)	13.2%	-3.3%	14.0%	i	-12.7%	u
Cc1cccc2c(C(O)c3cn(C)c4ccccc34)c[nH]c12 (configuration not stated)	x	11.2µM*	x	i	15.8µM*	i
COc1cc(NC(=O)C2CCN(S(=O)(=O)c3ccc4c(c3)CCCC(=O)N4)CC2)cc(OC)c1	x	x	x	i	x	i
COC(=O)C(C(=O)OC)c1ncccc1NS(=O)(=O)c1ccc(C)cc1	14.3%	8.4%	11.7%	i	-13.7%	i
CC1CN(S(=O)(=O)c2cccc(C(=O)Nc3ccc4c(c3)CCC4)c2)CC(C)O1 (configuration not stated)	-7.0%	1.16µM*	-16.2%	i	1.16µM*	u
O=C(Cc1cccs1)Nc1ccc(-c2nc3ccccc3[nH]2)cc1	u	u	u	u	20.6µM*	i
CCN(CC)CCCNC(=O)c1sc2nc3n(c(=O)c2c1C)CCCCC3	x	-16.3%	x	i	u	i
CCOc1ccc(NC(=O)Cn2cc(C(=O)c3cccs3)c3ccccc32)cc1	x	u	x	i	u	i
COc1ccc(C(=O)Nc2cc(OC)cc3cccnc23)cc1	-3.2%	u	-2.0%	i	u	i
FC(F)(F)c1ccccc1-c1cc(NCCN2CCOCC2)ncn1	x	-4.2%	x	x	-1.4%	x
Fc1ccc(-[n+]2nc(Nc3ccccc3)sc2-c2ccc(OCc3ccccc3)cc2)cc1	-13.1%	16.4µM*	-10.3%	u	23.1µM*	i
CCc1nnc(NC(=O)c2cccc(S(=O)(=O)N3CCc4ccccc43)c2)s1	7.7%	2.5%	2.9%	i	-21.8%	i
O=C(NCCc1ccccc1)c1cccc([N+](=O)[O-])c1	9.4%	u	10.3%	i	u	18.4µM*
Cc1cccc(-c2cnc3cccnn23)c1	-0.5%	u	4.7%	i	u	i
Clc1ccccc1CN(Cc1ccccc1)C(c1cccs1)c1nnnn1C1CCCC1 (configuration not stated)	-14.8%	u	-0.8%	u	20.6µM*	u
CCOc1ccc(-c2nc3c(C#N)c[nH]n3c2NC2CCCC2)cc1	x	10.3µM*	x	i	16.4µM*	i
COc1cccc(C(=O)NC(c2ccccc2)C2CCCC2)c1 (configuration not stated)	4.6%	u	-0.6%	i	u	i
Cc1ccc(CS(=O)Cc2ccc(C(=O)NCc3cccs3)o2)cc1 (configuration not stated)	6.2%	-0.4%	-9.0%	i	-6.1%	i
COc1ccc(/C=N/NC(=O)c2nn(-c3ccc(Cl)cc3)c(=O)c3c(N)scc23)cc1	-21.5%	5.8µM*	-15.4%	i	2.59µM*	i
COc1cc2nc(NCCc3ccccc3)n3nc(-c4cccnc4)nc3c2cc1OC	x	0.3%	x	x	-11.3%	x
CCCCc1n(CC(=O)c2ccc(Cl)cc2)c2ccccc2[n+]1C	u	6.51µM*	-23.3%	u	6.51µM*	i
COc1ccc(OC)c(Nc2ncnc3c2cnn3-c2ccc(C)cc2)c1	x	u	x	i	u	i
CCCCCCOC(=O)Nc1ccc(S(=O)(=O)Nc2cccc([N+](=O)[O-])c2)cc1	-0.3%	u	-0.6%	i	u	20.6µM*
SMILES	HT1080 IDH1KD tx	DT40 TDP1 CPT	HT1080-NT tox	KB-3-1 tox	DT40 TDP1 no CPT	KB-V1 MDR tox
Cc1cccc2sc(NC(=O)c3cc(S(=O)(=O)N(C)C)ccc3N3CCCC3)nc12	-12.0%	u	-0.9%	i	18.4µM*	u
COc1ccc(OCC2NCCc3cc(OC)c(OC)cc32)cc1 (configuration not stated)	-5.1%	u	-12.6%	i	u	i
COC(=O)c1ccc2c(c1)C(C)(C)C(/C=C/c1ccc(OC)c(OC)c1OC)=[N+]2C	11.6µM*	0.82µM*	11.6µM*	5.17µM*	0.651µM*	i
O=C1CC(C(F)(F)C(F)(F)C(F)(F)F)=Nc2ccccc2N1	10.7%	-1.9%	7.3%	u	-20.3%	i
COc1ccc(Cl)cc1NC(=O)c1ccc2nc(Cc3ccccc3)oc2c1	x	u	x	i	u	i
Cc1cccc(CNC(=O)C2CCN(S(=O)(=O)c3ccc4c(c3)CCCN4C(=O)C3CCC3)CC2)c1	x	13µM*	x	u	8.2µM*	i
COc1ccc(CCNC(=O)c2cccc([N+](=O)[O-])c2)cc1OC	u	u	u	i	u	i
CC(=O)c1ccc(N2CCN(Cc3cc(=O)n4c(-c5ccccc5)csc4n3)CC2)cc1	-18.1%	u	u	i	20.6µM*	i

Screening results as filed in PubChem BioAssay.
